# PKM2 act: activators of human pyruvate kinase M2. 260,000 tested, 0.34% active. Potency, µM (doses to about 57.5 µM), hits mostly activators. P14618. purified PKM2, Kinase-Glo ATP luminescence, activation; response scale: 0% is enzyme alone, no compound; also: nearly all actives have a fitted effect of over 55% in size
# Target sequence (P14618 whole entry, looked up): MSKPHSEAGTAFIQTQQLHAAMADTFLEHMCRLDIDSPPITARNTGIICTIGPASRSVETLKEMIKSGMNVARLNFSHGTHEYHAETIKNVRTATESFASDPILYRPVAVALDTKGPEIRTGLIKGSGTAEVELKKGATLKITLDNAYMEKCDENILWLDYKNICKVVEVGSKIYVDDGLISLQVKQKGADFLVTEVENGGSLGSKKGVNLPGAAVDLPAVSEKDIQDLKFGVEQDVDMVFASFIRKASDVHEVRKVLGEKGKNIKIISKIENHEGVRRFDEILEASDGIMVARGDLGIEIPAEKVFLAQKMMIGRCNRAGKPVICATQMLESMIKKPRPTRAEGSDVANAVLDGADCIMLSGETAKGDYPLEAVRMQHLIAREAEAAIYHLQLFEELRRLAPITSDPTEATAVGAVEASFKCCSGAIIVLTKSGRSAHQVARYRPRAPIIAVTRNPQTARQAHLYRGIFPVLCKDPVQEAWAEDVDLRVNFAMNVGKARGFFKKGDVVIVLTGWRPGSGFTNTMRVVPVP
#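 Kinase-Glo luminescence reports ATP generated from ADP (0.1 mM) and PEP (0.5 mM) by purified hPK-M2 after 1 h at room temperature, pH 7.2 imidazole buffer; intermediate enzyme activity allows detecting inhibitors and activators.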
# CtBP-E1A inh: blocks the CtBP interaction with E1A; AlphaScreen GST-E1A/His-CtBP binding, 1536-well; stronger effect = lower value; activity change, % (concentration not given with the values); 340,000 tested, 0.49% active; in the data active = activity change below about -65%; inconclusive = mostly about -30% to -63%
#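 Protein mix (5X: 125 nM each GST-E1A, His-CtBP) was incubated with pinned compound 2 h at 37 deg C in dark, in 50 mM Tris pH 8.0 buffer with 300 mM NaCl. Glutathione donor and nickel acceptor beads followed; AlphaScreen signal read after 1 h.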
# Six1-Eya2 blk: blocks human Six1 binding to Eya2; AID 651725; 360,000 tested, 0.56% active; AlphaScreen GST-Six1/His-Eya2 binding, biochemical; stronger effect = lower value; activity change, % (concentration not given with the values); Q15475+O00167; in the data active = activity change below about -65%; inconclusive = mostly about -30% to -63%
#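 AlphaScreen luminescence read after one hour at 37 °C in darkness. Pin-transferred compounds met GST-Six1 and His-Eya2 protein (5X stock 250 nM/500 nM) plus glutathione donor and Ni-chelate acceptor beads (5X, 50 ug/mL).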
# VP16 counter: Gal4-VP16 reporter inhibition counter-screen | Drosophila S2 Gal4-VP16 UAS-luciferase, luminescence, 20 h | Potency, µM (highest dose often 53.6 µM), most hits filed as inhibitors | 310,000 tested, 3.5% active;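 also: Gal4-VP16 expression switched on by copper sulfate through the metallothionein promoter; nearly all actives have a fitted effect of over 50% in size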
# RORgamma inh: blocks mouse ROR gamma transcriptional activity. P51450. Drosophila S2 Gal4-RORgamma UAS-luciferase reporter, 20 h. Potency, µM (titrated, usually from 53.6 µM), most hits filed as inhibitors. 310,000 tested, 5.4% active. AID 2551; also: nearly all actives have a fitted effect of over 60% in size
#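 Stable Schneider cell line, Gal4 DNA-binding domain fused to ROR gamma, UAS-luciferase. Cmpd 1 hr RT → CuSO4 700 uM final → 20 hr RT → luciferase reagent 10 min → luminescence.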
# Hits are given with their value; 0 = inactive; ? = inconclusive; - = no result shown; [ ] = another dose, or the depositor's remark. Shown are actives, neighbours in structure and some others; about 5.6% of the full set was active somewhere. Unless noted, calls follow the shape of the dose curve; as a rule, active = well fitted curve in the direction sought with a large enough effect; inconclusive = small, poorly fitted or top-dose-only effect, or another doubt; inactive = no such curve, though single readings can be large; an effect the other way counts as inactive or inconclusive.
SMILES,PKM2 act,CtBP-E1A inh,Six1-Eya2 blk,VP16 counter,RORgamma inh
Cc1ccc(-n2ncc3c2CCCC3NC(=O)c2ccoc2)cc1C (stereo not drawn),0,0,0,0,0
Cc1cc(NC(=O)c2cccs2)n(-c2nc3ccccc3[nH]2)n1,0,0,0,0,0
Fc1ccccc1/C=N/n1cc(-c2ccccc2)[nH]c1=S,0,0,0,8.9µM,1.4µM
Cc1ccsc1/C=N/NC(=S)NCc1ccccc1,0,0,0,0,0.022µM
Cc1ccc(NC(=O)c2ccc(OC(=O)COc3ccc(Cl)cc3C)cc2)cc1,0,0,0,0,0
Cc1ccccc1OCCCN1C(=O)C(=O)c2cccc(C)c21,0,0,0,11µM,35µM
FC(F)(F)c1cnc(C(c2ccccc2)c2ncn[nH]2)c(Cl)c1 (stereo not drawn),0,0,0,0,0
Cc1c(Cl)cccc1-n1cnc(=O)c2ccccc21,-,0,0,-,-
COc1ccc(O)c(-c2c(-c3ccc(Cl)cc3)n[nH]c2C)c1,0,0,0,0,?
S=c1[nH]nc(C2CCCCC2)n1/N=C/c1ccccc1Br,-,0,0,?,?
O=c1[nH]n2c(=O)c3c([nH]c2c1N=Nc1cccc(C(F)(F)F)c1)CCCC3,0,0,?,?,0
CC[C@H](C)[C@H](NC(=O)[C@H](CCCNC(=N)N)NC(=O)[C@@H](NC(=O)[C@H](CCCNC(=N)N)NC(=O)[C@H](CCCCN)NC(=O)[C@H](CCCNC(=N)N)NC(=O)[C@@H](NC(=O)[C@H](CC(N)=O)NC(=O)[C@@H](N)CS)[C@@H](C)O)[C@@H](C)CC)C(=O)N[C@@H](CCC(N)=O)C(=O)N[C@@H](CCCNC(=N)N)C(=O)NCC(=O)N1CCC[C@H]1C(=O)NCC(=O)N[C@@H](CCCNC(=N)N)C(=O)N[C@@H](C)C(=O)N[C@@H](Cc1ccccc1)C(=O)N[C@H](C(=O)N[C@H](C(=O)N[C@H](C(=O)NCC(=O)N[C@@H](CCCCN)C(=O)O)[C@@H](C)CC)[C@@H](C)O)C(C)C,-,-,-,0,0
CC(C)Oc1ccc(CN2CCC2(C)C(=O)Nc2ccc(Cl)c(Cl)c2)cc1 (stereo not drawn),-,0,0,-,-
Cc1cc(=O)oc2cc(OC(C)C(=O)NC3(C#N)CCCCC3)ccc12 (stereo not drawn),-,0,0,-,-
COC(=O)C1CCN(C(=O)CN2C(=O)NC3(CCC(C)CC3)C2=O)CC1 (stereo not drawn),-,0,0,-,-
Cn1c(CSCCOc2ccccc2)n[nH]c1=S,0,0,0,?,1µM
Cc1ccccc1C(=O)NNC(=O)CSc1nc(-c2ccccc2)cc(=O)[nH]1,0,0,0,0,0
C=CCNC(=S)Nc1cccc(NC(=S)NCC=C)c1,0,-,0,?,7.94µM
CN(C)c1ccc(/C=C/c2ccc3c4ccccc4ccc3[n+]2-c2ccccc2)cc1,0,0,?,?,1.4µM
CCCC(=O)NC(c1ccc(Cl)cc1Cl)c1ccc2cccnc2c1O (stereo not drawn),0,-73,?,2µM,5.6µM
Cc1ccc(-n2c(C)nn(CC#N)c2=O)cc1,0,0,0,0,0
CCc1n[nH]c(=S)n1/N=C/c1ccc(N(CC)CC)cc1,0,0,0,6.3µM,2.8µM
C/C(=N\Nc1ccccn1)c1ccc(N2CCOCC2)cc1,0,0,0,?,7.08µM
CCOc1ccccc1C(=O)NC(C(=O)N(C)c1c(N)n(Cc2ccccc2)c(=O)[nH]c1=O)C(C)C (stereo not drawn),-,0,0,-,-
Cc1cc(C(=O)NC2CCCc3c2cnn3-c2ccc(C)c(C)c2)n(C)n1 (stereo not drawn),0,0,0,0.0079µM,?
SMILES,PKM2 act,CtBP-E1A inh,Six1-Eya2 blk,VP16 counter,RORgamma inh
Cc1ccc2nc(Nc3ncc4c(n3)CCCC4=O)nc(C)c2c1,0,-,-,0,0
COc1ccc(-c2ccc(/C=C3/C(=N)N4C(C)=CSC4=NC3=O)o2)c([N+](=O)[O-])c1,0,0,0,?,11µM
Cc1ccc(NC(=S)NCCc2ccc(S(N)(=O)=O)cc2)c(C)c1,-,0,0,-,-
Cc1ccc(OCCn2c(C)nc3ccccc32)cc1,0,0,0,?,0[1.91 µM]
CCOC(=O)C(C(=O)OCC)C(Nc1ccc(Br)cc1)c1ccccc1 (stereo not drawn),0,0,0,?,11µM
CCOC(=O)C(=O)Nc1cc(C)nn1-c1nc2ccccc2[nH]1,0,?,0,0,0
CCCc1nnc(NC(=S)Nc2ccccc2)s1,0,0,0,0.63µM,0.63µM
Cc1ccc(N2C(=O)CC(Sc3cccs3)C2=O)cc1 (stereo not drawn),0,-,0,7.9µM,11µM
CC(C)[C@H](NC(=O)CCCn1nnc2ccccc2c1=O)C(=O)O,0,0,0,0,0
Cc1scc(C(=O)NNC(=S)NCC2CCCO2)c1-c1ccccc1 (stereo not drawn),0,0,0,0,7.9µM
O=C(O)c1cc(-c2cc(C(=O)O)c3ccccc3n2)nc2ccccc12,-,-,-,0,0
CC(C)n1c(-c2ccc(N(C)C)cc2)nc2ccccc21,0,0,?,20µM,4µM
COc1ccc(Br)cc1/C=N/NC(=O)c1ccco1,0,-,0,0,0
CCOC(=O)c1cnc(-n2nc(C)cc2C)nc1N(C)C,0,?,0,4.5µM,1.1µM
Cc1cccc(NC(=S)NC(=O)CCc2ccccc2)c1,0,0,0,?,10µM
COc1ccc2nc(NC(=O)c3cnccn3)sc2c1,0,?,?,10µM,?
Cc1ccc([N+](=O)[O-])cc1NC(=S)NCCc1ccccc1,-,0,0,?,12.6µM
O=C1C(Cc2ccccc2)NC(=S)N1Cc1ccccc1 (stereo not drawn),0,-,0,0,13µM
CCCC(=O)NC(c1ccco1)c1cc(Cl)c2cccnc2c1O (stereo not drawn),0,-90,-83,3.5µM,4µM
O=c1[nH]c(N/N=C/c2ccc(O)cc2)nc2ccccc12,0,-68,?,0,?
Nn1c(SC/C=C/c2ccccc2)nnc1-c1ccccn1,0,-78,-75,0,0
CN(Cc1ccccc1)C(=S)NC(=O)c1ccccc1,0,0,0,2.8µM,1µM
O=C(Nc1nncs1)c1cc2c(s1)CCC2,0,0,0,0,?
CC(C)CN1C(=O)/C(=C/c2cccs2)NC1=S,0,0,0,7.08µM,5.01µM
CC(=O)Nc1ccc(Cl)c(C(N)=O)c1,0,0,0,0,0
SMILES,PKM2 act,CtBP-E1A inh,Six1-Eya2 blk,VP16 counter,RORgamma inh
CC(C)CC1NC(=S)N(C2CCCCC2)C1=O (stereo not drawn),0,0,0,?,?
COc1cc(/C=N/Nc2nc3c(c(=O)n(C)c(=O)n3C)n2Cc2ccccc2)ccc1OC(=O)c1ccco1,0,0,0,18µM,0
CC1S/C(=N/N=C/c2cccs2)NC1=O (stereo not drawn),0,0,0,7.08µM,2.24µM
CCn1c2ccccc2c2cc(/C=N/NC(=O)c3ccccc3)ccc21,0,0,0,?,8.91µM
CC12CCC(=O)N1C(C(=O)Nc1nnc(SCc3ccccc3F)s1)CS2 (stereo not drawn),0,0,0,?,0
Fc1cccc(Cl)c1Cn1nnc2c(NCc3ccncc3)ncnc21,0,0,0,?,0
COc1ccc(CCC(=O)Nc2ccc(OC)c(S(=O)(=O)N3CCCCC3)c2)cc1,-,-,0,-,-
O=C(CCl)N(c1ccc(Cl)cc1)c1c[nH]c2ccccc12,0,0,0,10µM,4.47µM
CC(C)C[C@H](NC(=O)[C@@H](Cc1c[nH]c2ccccc12)NC(=O)[C@H](Cc1ccc(O)cc1)NC(=O)[C@H](CO)NC(=O)[C@H](Cc1c[nH]c2ccccc12)NC(=O)[C@H](Cc1cnc[nH]1)NC(=O)[C@@H]1CCC(=O)N1)C(=O)N[C@@H](CCCN=C(N)N)C(=O)N1CCC[C@H]1C(=O)NCC(N)=O,-,-,-,0,0
